In all, about 16,000 sequences were measured (“e-score”: median about -0.044, highest 2% from about 0.38 on). This is one part of a sample in which the highest values are shown more often than they occur.
Molecular target: T1, GST-NbGlk1(82-244) (Nicotiana benthamiana)
T1 chain: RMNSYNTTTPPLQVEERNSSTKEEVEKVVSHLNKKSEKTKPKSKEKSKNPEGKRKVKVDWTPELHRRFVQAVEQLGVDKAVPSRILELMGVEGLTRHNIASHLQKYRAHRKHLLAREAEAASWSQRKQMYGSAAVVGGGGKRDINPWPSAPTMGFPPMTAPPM
Assay: protein-binding microarray; NbGlk1 is a Golden2-like transcription factor of Nicotiana benthamiana; high values mean tight binding
Settings: protein: recombinant; tags: GST (pTH6838); dsDNA, one strand shown

| Sequence | binding signal |
| --- | --- |
| AAATCTGA | 0.469 E-score |
| ATTCGCGA | 0.318 ± 0.058 E-score |
| AGATACTG | 0.33 ± 0.00398 E-score |
| CAAATATG | 0.212 ± 0.061 E-score |
| ATATGAAG | 0.207 ± 0.0492 E-score |
| ATCGCGTG | 0.304 ± 0.0178 E-score |
| ATTCGCCA | 0.278 ± 0.00941 E-score |
| ATCTTGGG | 0.216 ± 0.0663 E-score |
| CACTGATA | 0.208 ± 0.181 E-score |
| ATTATATA | 0.215 ± 0.115 E-score |
| ATCTCATC | 0.312 ± 0.051 E-score |
| AGATTTCG | 0.4861 ± 0.00274 E-score |
| AATCCACG | 0.406 ± 0.0241 E-score |
| AATCCTAC | 0.3426 ± 0.00211 E-score |
| ATTCCTAG | 0.202 ± 0.0268 E-score |
| AGGGCAAT | 0.201 ± 0.0755 E-score |
| ACTAAGAT | 0.231 ± 0.0287 E-score |
| ATCTCCAA | 0.342 ± 0.0598 E-score |
| AGATATAA | 0.208 ± 0.0225 E-score |
| ATATTACG | 0.331 ± 0.0353 E-score |
| AAATCGCT | 0.295 ± 0.0508 E-score |
| ACAATCAG | 0.237 ± 0.0723 E-score |
| ATCCTCTA | 0.342 ± 0.0176 E-score |
| AATATTGA | 0.222 ± 0.0953 E-score |
| ATATTCGC | 0.321 ± 0.0229 E-score |
| ATTTATTG | 0.216 ± 0.0481 E-score |

| Sequence | binding signal |
| --- | --- |
| ATTGTGTC | 0.225 ± 0.0437 E-score |
| AGATTACT | 0.429 E-score |
| ACTCAGAT | 0.255 ± 0.0118 E-score |
| ATTGCAGA | 0.253 ± 0.0406 E-score |
| ATATTCTC | 0.402 ± 0.0347 E-score |
| ATTGCGTC | 0.2709 ± 0.000439 E-score |
| AGGATATA | 0.211 ± 0.0455 E-score |
| ATCCGGAT | 0.422 ± 0.0228 E-score |
| ACCAAATC | 0.406 ± 0.00414 E-score |
| ATATCTGA | 0.399 ± 0.00857 E-score |
| ATATTAAG | 0.251 ± 0.0913 E-score |
| AATCGCGA | 0.376 ± 0.0188 E-score |
| ATCCTTTG | 0.201 ± 0.0717 E-score |
| CAAAATCG | 0.386 ± 0.0304 E-score |
| ATCTTCAC | 0.352 ± 0.00871 E-score |
| AAAATTTC | 0.276 ± 0.00552 E-score |
| ATTTGCTC | 0.253 ± 0.0795 E-score |
| AATTCTCA | 0.243 ± 0.0881 E-score |
| AAAGTGAT | 0.217 ± 0.169 E-score |
| CAGAAATC | 0.405 ± 0.0372 E-score |
| ACGATACG | 0.207 ± 0.012 E-score |
| AGAATATA | 0.267 ± 0.0326 E-score |
| CAATCTTA | 0.304 ± 0.0126 E-score |
| AGTATCGG | 0.202 ± 0.042 E-score |
| AATCCCGA | 0.358 ± 0.0612 E-score |
| ATTTCTAC | 0.285 ± 0.0555 E-score |

| Sequence | binding signal |
| --- | --- |
| ATAGGATA | 0.247 ± 0.133 E-score |
| ATCGTAAA | 0.239 ± 0.0266 E-score |
| AAATCTCT | 0.392 ± 0.0226 E-score |
| CACGGATA | 0.231 ± 0.0138 E-score |
| ATATTTTA | 0.311 ± 0.0242 E-score |
| ACAAATAT | 0.313 ± 0.0317 E-score |
| AATCCGAT | 0.432 ± 0.00878 E-score |
| AAGATAAT | 0.221 ± 0.0513 E-score |
| ATCTAGAT | 0.398 ± 0.0867 E-score |
| AACACAAT | 0.213 ± 0.0479 E-score |
| ATTTAAGA | 0.236 ± 0.0208 E-score |
| AATATATG | 0.252 ± 0.0059 E-score |
| ATATATCG | 0.276 ± 0.0574 E-score |
| AGATTCCT | 0.4552 ± 0.00311 E-score |
| ACCGAAAT | 0.338 ± 0.0315 E-score |
| ATTTTATA | 0.281 ± 0.0713 E-score |
| ATCCTCCA | 0.285 ± 0.089 E-score |
| ATCGTATC | 0.36 ± 0.0262 E-score |
| AAAATCAT | 0.302 ± 0.0817 E-score |
| ACGCGGAT | 0.235 ± 0.023 E-score |
| AGCAGAAT | 0.255 ± 0.0466 E-score |
| ATCCAGGA | 0.328 ± 0.0422 E-score |
| AGGCGGAT | 0.206 ± 0.0564 E-score |
| AGAATCCG | 0.4779 ± 0.0039 E-score |
| AGATCTGG | 0.364 ± 0.0182 E-score |
| AAAGATTG | 0.335 ± 0.0169 E-score |

| Sequence | binding signal |
| --- | --- |
| ATCTTCCA | 0.319 ± 0.0516 E-score |
| AAAGTATC | 0.243 ± 0.0118 E-score |
| AATCTTGG | 0.386 ± 0.0186 E-score |
| ATGATATG | 0.251 ± 0.0218 E-score |
| AGATCCAA | 0.262 ± 0.127 E-score |
| ACAGATAT | 0.415 ± 0.0135 E-score |
| AAATTACA | 0.281 ± 0.0554 E-score |
| AGTATCAG | 0.272 ± 0.0918 E-score |
| ATCTCACG | 0.2 ± 0.0565 E-score |
| AGGAATCC | 0.422 ± 0.0123 E-score |
| ATCATATC | 0.329 ± 0.0297 E-score |
| AAAAGAAT | 0.267 ± 0.0274 E-score |
| AATCTTCA | 0.388 ± 0.01 E-score |
| ATGTAGTA | 0.223 ± 0.0748 E-score |
| ATAACGTA | 0.205 ± 0.0524 E-score |
| ACCGATAT | 0.364 ± 0.00959 E-score |
| CACAATCA | 0.27 ± 0.109 E-score |
| CAATCCCG | 0.284 ± 0.05 E-score |
| AGAGATCC | 0.346 ± 0.0193 E-score |
| AATCACAT | 0.265 ± 0.0229 E-score |
| ATTGCAAT | 0.305 ± 0.0598 E-score |
| ATCTCGTA | 0.376 ± 0.0288 E-score |
| AGGTAAAT | 0.205 ± 0.0739 E-score |
| AGGATTGC | 0.45 ± 0.0104 E-score |
| ATCTCTCA | 0.295 ± 0.0129 E-score |
| ATTCTCTG | 0.358 ± 0.0226 E-score |

| Sequence | binding signal |
| --- | --- |
| ATACGAAT | 0.352 ± 0.0554 E-score |
| AATCTACC | 0.404 ± 0.00847 E-score |
| AAAATCGC | 0.405 ± 0.00862 E-score |
| CAATATCC | 0.337 ± 0.0344 E-score |
| ATCGGAGA | 0.249 ± 0.0227 E-score |
| ATACAAAA | 0.251 ± 0.0113 E-score |
| AGATTTTG | 0.4649 ± 0.003 E-score |
| AATATTTA | 0.216 ± 0.021 E-score |
| ACGCGATC | 0.437 ± 0.0114 E-score |
| ATTCTCCG | 0.338 ± 0.0548 E-score |
| AAAATCTT | 0.447 ± 0.0196 E-score |
| ACGATATC | 0.444 ± 0.0119 E-score |
| AATCACCA | 0.26 ± 0.00706 E-score |
| ACGTGGAT | 0.283 ± 0.0431 E-score |
| ATTCTATC | 0.261 ± 0.0903 E-score |
| ATTACGTC | 0.277 ± 0.0973 E-score |
| AGGCAGAT | 0.213 ± 0.0549 E-score |
| ATACTGTA | 0.274 ± 0.0926 E-score |
| AACAATCC | 0.244 ± 0.0442 E-score |
| ATATAAAT | 0.276 ± 0.0236 E-score |
| AGCGAATC | 0.4592 ± 0.00447 E-score |
| AAATTCCC | 0.294 ± 0.0591 E-score |
| ATATTCAA | 0.213 ± 0.11 E-score |
| CAATCCCA | 0.279 ± 0.00457 E-score |
| AAGGAATC | 0.396 ± 0.0666 E-score |
| ATCGTAAC | 0.244 ± 0.00995 E-score |

| Sequence | binding signal |
| --- | --- |
| ATATCCAG | 0.3945 ± 0.00384 E-score |
| CAATCACA | 0.205 ± 0.12 E-score |
| CAAATTTC | 0.232 ± 0.00396 E-score |
| AGAATCGC | 0.377 ± 0.00979 E-score |
| AAGATTGG | 0.206 ± 0.0123 E-score |
| ATGAAATC | 0.4523 ± 0.00241 E-score |
| ATTCGAAA | 0.208 ± 0.0296 E-score |
| AACGCGAT | 0.341 ± 0.0519 E-score |
| ATACGCAA | 0.311 ± 0.105 E-score |
| AGAATCCA | 0.456 ± 0.0261 E-score |
| ATATCGAC | 0.32 ± 0.00903 E-score |
| AAGGGAAT | 0.259 ± 0.00401 E-score |
| ATCCAATA | 0.324 ± 0.0209 E-score |
| ATCTCTAC | 0.297 ± 0.0234 E-score |
| ATGGCAAT | 0.237 ± 0.0667 E-score |
| AGATTACG | 0.484 ± 0.00516 E-score |
| ACCGTATC | 0.274 ± 0.0523 E-score |
| AAATCGAA | 0.329 ± 0.0505 E-score |
| AATCCCTA | 0.281 ± 0.0127 E-score |
| ATCCATTG | 0.253 ± 0.0582 E-score |
| CAATCATA | 0.255 ± 0.00353 E-score |
| ATGTGATA | 0.231 ± 0.0239 E-score |
| AATGAAAT | 0.236 ± 0.00744 E-score |
| CAAATCAG | 0.268 ± 0.0183 E-score |
| CAATCCGG | 0.328 ± 0.0049 E-score |
| AATCTATG | 0.38 ± 0.0331 E-score |

| Sequence | binding signal |
| --- | --- |
| AGCGAGAT | 0.269 ± 0.0866 E-score |
| ATCAGATA | 0.311 ± 0.0291 E-score |
| AAATTGCG | 0.262 ± 0.0556 E-score |
| ACGATTTC | 0.411 ± 0.0236 E-score |
| AGTGAAAT | 0.208 ± 0.0317 E-score |
| ATCCCGAT | 0.294 ± 0.0618 E-score |
| ACGATCTG | 0.298 ± 0.0786 E-score |
| AAAATCAA | 0.334 ± 0.0377 E-score |
| AAAATCTG | 0.478 ± 0.0028 E-score |
| AATATTGC | 0.225 ± 0.0215 E-score |
| ATTCGATC | 0.207 ± 0.00438 E-score |
| ATATGCAA | 0.29 ± 0.0125 E-score |
| AGGATCCA | 0.237 ± 0.027 E-score |
| AACAGATC | 0.305 ± 0.0266 E-score |
| AATCGAAC | 0.213 ± 0.0388 E-score |
| CACACAGA | 0.201 ± 0.0131 E-score |
| ATTGTGCG | 0.2 ± 0.0823 E-score |
| ATCTAATG | 0.243 ± 0.0558 E-score |
| ATTACACA | 0.31 ± 0.0413 E-score |
| AATCCTGC | 0.356 ± 0.0181 E-score |
| AGATTACC | 0.459 ± 0.0174 E-score |

Source: article PMC5836133, “The intracellular immune receptor Rx1 regulates the DNA-binding activity of a Golden2-like transcription factor”
